Test results published in PubChem BioAssay AID488890 (Southern Research Specialized Biocontainment Screening …, 2010).
Out of some 320,000 compounds screened, about 1,300 (0.41%) were called active. Inconclusive results (about 3%) are left out. The rule behind the calls is not given here. The list is a sample of the results. Entries with a potency or affinity are not part of this list.

Experiment: growth inhibition of non-replicating M. tuberculosis (AID 488890);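 note: plate controls were DMSO cells for no effect and high antibiotic wells for full effect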
Conditions: Mycobacterium tuberculosis non-replicating, at 25 µM, stronger effect = higher value

SMILES	inhibition
CCCCn1c(=O)c(C(=O)Nc2ccccn2)c(O)c2ccccc21	27.8%
CCCCCn1c(=O)c(C(=O)Nc2cc(C)ccn2)c(O)c2ccccc21	17.3%
CCCCn1c(=O)c(C(=O)Nc2ccc(C)cn2)c(O)c2ccccc21	0.62%
CCCCCn1c(=O)c(C(=O)Nc2ccccn2)c(O)c2ccccc21	68.9%
COc1cccc(NC(=O)c2ccnc(N3CCC(C(=O)NCc4ccccc4OC)CC3)c2)c1	-4.35%
CC(C)(C)C(=O)Nc1c2c(nn1-c1ccccc1)CSC2	35%
COc1ccc(OCC(=O)NNC(=O)c2cccnc2)cc1	3.8%
COc1cccc(N2CCN(C(=S)Nc3ccc(F)cc3)CC2)c1	-4.62%
c1coc(Cn2c(-c3ccco3)nc3ccccc32)c1	6.77%
c1ccc(OCCn2c(-c3ccco3)nc3ccccc32)cc1	74.4%
C=CCSc1nnc2c(n1)OC(C)=Nc1ccc(Br)cc1-2	5.66%
Cc1cc(NC(=O)COC(=O)c2ccccc2S(=O)(=O)N(C)c2ccccc2)no1	9.17%
O=C(Nc1ccc2c(c1)CCC2)c1c(F)cccc1Cl	1.55%
O=C(COc1ccccc1)Nc1nnc(-c2ccco2)o1	19.2%
CC1(C(=O)OCC(=O)Nc2ccccc2)CC1(Cl)Cl (centres undefined)	48.2%
O=C(COC(=O)Cc1ccccc1)Nc1nnc(-c2ccccc2)o1	10.8%
CS(=O)(=O)c1ccccc1-c1nnc(NC(=O)COc2ccc(Cl)cc2)o1	21.8%
Cc1ccc(C)c(-c2nnc(NC(=O)Cc3ccccc3)o2)c1	-18%
O=C(CCOc1ccccc1)Nc1nnc(-c2ccc3c(c2)OCCO3)o1	-7.7%
O=C(Nc1nnc(-c2ccncc2)o1)c1ccccc1F	21.3%
COc1ccccc1NC(=O)COC(=O)CCc1ccc(S(=O)(=O)N2CCOCC2)cc1	5.51%
CCCCN1CC(COc2ccccc2)OC1=O (centres undefined)	72.5%
COc1ccc(Nc2oc(COc3cccc(C)c3)nc2C#N)cc1	13.3%
CCN(CC)S(=O)(=O)c1ccc(N2CCCC2)c(NC(=O)c2c(-c3ccccc3)noc2C)c1	13.9%
Cc1cccc(C(=O)NCC(=O)OCC(=O)NC2CCCCC2)c1	-3.75%

SMILES	inhibition
O=C(NCc1ccncc1)C(=O)NCC1OCCN1S(=O)(=O)c1cc(F)ccc1F (centres undefined)	3.82%
Cc1cccc2c(=O)c(C(=O)NCCCN3CCOCC3)c[nH]c12	4.67%
Cc1nnc(SCCn2c(N3CCCCC3)nc3c2c(=O)n(C)c(=O)n3C)s1	7.29%
O=C(Nc1ccc([N+](=O)[O-])cn1)c1ccc2c(c1)OCO2	-8.57%
Cc1cnc(NC(=O)c2ccc3c(c2)OCCO3)s1	12.1%
Cc1ccc(C2(c3noc(CN4CCC(C(=O)N5CCOCC5)CC4)n3)CCCC2)cc1	14.3%
COC(=O)c1oc2ccc(Br)cc2c1NC(=O)CCCN1C(=O)c2ccccc2C1=O	-12.2%
CC(=O)Oc1ccc(C(=O)Nc2cccc(C(=O)NC(C)(C)C)c2)cc1	7.66%
O=C(COc1ccc2c(-c3ccccc3)cc(=O)oc2c1)NCc1ccccn1	7.24%
Cc1nn(-c2ccccc2)c(C)c1CN	6.26%
CCOc1ccc(C(=O)Oc2ccc(NC(C)=O)cc2)cc1	24.7%
CC(=O)Nc1ccc(OC(=O)c2ccc(Cl)cc2)cc1	52.1%
Cc1ccc(N2CC(C(=O)Nc3nnc(SCCC4OCCO4)s3)CC2=O)cc1C (centres undefined)	27.4%
CCN(CC(=O)NCc1ccc(F)cc1)C(=O)COc1ccc(C)c(C)c1	28.3%
COc1ccc(C(=O)O)cc1S(=O)(=O)NC(C)C	-0.91%
Oc1ccc(Br)cc1-c1cc(-c2ccccc2)n[nH]1	-5.74%
Oc1ccc(Br)cc1-c1cc(-c2ccc(Cl)cc2)n[nH]1	13.8%
C1=C(CCNCc2ccccc2)CCCC1	-4.9%
O=C(NNC(=O)C1CC1c1ccccc1)c1ccccc1[N+](=O)[O-] (centres undefined)	-10.3%
O=C(NNC(=O)C1CC1c1ccccc1)c1cccc([N+](=O)[O-])c1 (centres undefined)	3.57%
O=C(NC(NNc1ccc([N+](=O)[O-])cc1)(C(F)(F)F)C(F)(F)F)c1ccccc1Cl	6.68%
NS(=O)(=O)c1ccc(NNC(=O)c2ccccc2C(=O)O)cc1	-12.1%
O=C(NNc1ccc([N+](=O)[O-])cc1)c1ccco1	69.6%
Cc1cc(C(=O)N/N=C/c2ccc[nH]2)no1	64.3%
O=C(O)c1ccccc1C(=O)NNc1ccc(Cl)cc1Cl	10.7%

SMILES	inhibition
Cc1cc(C(=O)N/N=C/c2cccs2)no1	33.9%
CN(c1ccccc1)S(=O)(=O)c1ccc(NC(=S)NC(=O)C2CC2)cc1	-18.9%
COc1cc(OC)cc(C(=O)N2CCC(C(=O)c3ccc(F)cc3)CC2)c1	5.91%
CC(C)[C@@H](C(=O)NC1CC1)N1C(=O)N2CCc3c([nH]c4ccccc34)[C@@]2(C)C1=O	21%
CC1CCC(NC(=O)CN2CCN(S(=O)(=O)c3cccs3)CC2)CC1 (centres undefined)	1.37%
Cc1nc2c(-c3ccc(F)cc3)c(C)nn2c(N2CCOCC2)c1C	40.1%
O=C(O)CSc1nnc(-c2ccc(Cl)cc2Cl)n1Cc1ccccc1	-8.24%
O=C(NC1CCCCC1)C(c1cccs1)N(C(=O)C(F)(F)F)c1ccccc1 (centres undefined)	14.2%
Cc1cc(C(=O)NNC(=O)Nc2ccc(Cl)cc2)no1	-6.49%
Cc1cc(C(=O)NNc2ccc(F)cc2)no1	57.1%
Cc1ccc(C)c(C(=O)CCC(=O)Nc2ccc(F)cc2)c1	40%
CC(C)OCC(O)CS(=O)(=O)Cc1ccccc1 (centres undefined)	-5.18%
O=C(c1cccnc1)N1CCC(Oc2ccc(C(=O)N3CCCC(O)C3)cc2)CC1 (centres undefined)	-34.2%
CSc1nc(Cl)cc(=O)[nH]1	6.5%
CSc1cc(C)[nH]c(=O)n1	-1.97%
O=C(NCC(c1ccco1)N1CCc2ccccc21)c1ccccc1Br (centres undefined)	11.1%
O=C(Nc1nc2ccccc2n1Cc1ccc(Cl)cc1)c1ccco1	-7.17%
CC(=O)NCCCc1nc2ccccc2n1Cc1ccc(C)cc1	1.78%
Cc1ccc(Cn2c(NS(=O)(=O)c3ccccc3)nc3ccccc32)cc1	-3.28%
CC(=O)NCCc1nc2ccccc2n1Cc1ccc(Cl)cc1	0.72%
CC(=O)Nc1ccc(-c2nc3cc(Cl)ccc3o2)cc1	49.8%
CC/C(=N\NC(N)=O)c1c(O)[nH]c(=O)[nH]c1=O	-25.7%
C/C(Cn1nnc([N+](=O)[O-])n1)=N\NC(=O)c1ccc(O)cc1	54.4%
C/C(Cn1nnc([N+](=O)[O-])n1)=N\NC(=O)c1ccc(C)cc1	55.5%
